Bioassay records: PubChem BioAssay, several laboratories
ADAM10 inh: human ADAM10 inhibitors, primary screen, biochemical, QFRET, HTS; Disintegrin and metalloproteinase domain-containing protein 10 (Homo sapiens), O14672; recombinant ADAM10, EDANS/DABCYL FRET peptide cleavage, 3 h; inhibition, % at 7 µM; 370,000 tested, 0.62% active;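 active = inhibition above a per-campaign cutoff equal to the mean of compounds falling between control-based bounds plus 3 SD, cut at about 20% in these data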;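 also: 0% = DMSO wells while the 100% control is not disclosed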
Target sequence (O14672 214-748 limits assumed): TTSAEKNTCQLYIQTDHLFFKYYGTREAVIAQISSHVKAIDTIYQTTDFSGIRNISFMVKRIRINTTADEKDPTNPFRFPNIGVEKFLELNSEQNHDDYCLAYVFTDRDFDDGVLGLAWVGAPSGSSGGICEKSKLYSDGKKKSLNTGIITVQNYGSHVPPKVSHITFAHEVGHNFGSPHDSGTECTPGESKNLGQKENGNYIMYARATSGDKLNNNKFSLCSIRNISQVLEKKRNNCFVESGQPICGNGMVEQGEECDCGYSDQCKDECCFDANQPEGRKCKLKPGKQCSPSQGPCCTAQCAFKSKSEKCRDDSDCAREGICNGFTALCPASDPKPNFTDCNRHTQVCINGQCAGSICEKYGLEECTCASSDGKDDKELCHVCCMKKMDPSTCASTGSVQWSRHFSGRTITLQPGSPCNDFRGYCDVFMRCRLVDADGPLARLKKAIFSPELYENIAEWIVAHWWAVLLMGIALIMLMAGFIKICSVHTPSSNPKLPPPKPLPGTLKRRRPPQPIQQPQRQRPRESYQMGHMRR
FAS-TE inh: FAS thioesterase domain inhibitors, primary screen, biochemical, fluorescence intensity, uHTS. Fatty acid synthase (Homo sapiens), P49327. recombinant FAS-TE, OMFH fluorogenic substrate, fluorescence endpoint. inhibition, % at 15 µM. 360,000 tested, 0.67% active. AID 602261, 2012;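 active = compounds whose normalised, plate-corrected inhibition of enzyme fluorescence in the single-dose primary screen is 50% or more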;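 also: 0% = DMSO with enzyme and 100% = substrate without enzyme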
GRIN3A LBD mod: binders of NR3A ligand-binding domain, primary screen, biophysical, differential scanning fluorimetry, uHTS. Glutamate receptor ionotropic, NMDA 3A (GRIN3A) ligand-binding domain. NR3A LBD differential scanning fluorimetry, Tm shift; 0% = protein alone, 100% = glycine-bound protein. Tm shift relative to glycine control, % at 25 µM. 340,000 tested, 2.5% active;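 active = melting temperature shift of at least 10% of the positive control shift, at one fixed dose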
ADAM17 inh: ADAM17 inhibitors, primary screen, biochemical, QFRET. Disintegrin and metalloproteinase domain-containing protein 17 (Homo sapiens), P78536. inhibition, % at 6.95 µM. 370,000 tested, 0.83% active. recombinant ADAM17, EDANS/DABCYL FRET peptide cleavage. AID 720648, 2013;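 active = inhibition above the mean of compounds lying between control limits plus 3 SD, set per campaign, cut at about 8.5% in these data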;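 also: 0% = DMSO-only wells as the low control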
KLK7 zymogen act: proKLK7 zymogen activators, primary screen, biochemical, fluorescence intensity. Kallikrein-7 (Homo sapiens), P49862. purified proKLK7, EDANS-DABCYL substrate fluorescence; 100% is mature enzyme control, 0% vehicle. activation, % at 7 µM. 370,000 tested, 0.9% active;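 active = activation above the mean of all tested compounds plus 3 SD, computed per campaign excluding outliers beyond control limits, cut at about 13% in these data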
ADAM10 confirm: human ADAM10 inhibitors, confirmation, biochemical, QFRET, triplicate; ADAM10 QFRET peptide cleavage, EDANS fluorescence; shares compounds with ADAM10 inh; inhibition, % at 6.95 µM; 2,100 tested, 1% active;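 active = inhibition above about 20% chosen separately for each screening run, limit read from the data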;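 also: 0% = DMSO wells and 100% = marimastat wells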
ADAM17 ctr: ADAM17 inhibitors, counter-screen for ADAM10 exosite inhibitor project, biochemical, QFRET, high throughput; shares compounds with ADAM10 inh; ADAM17 QFRET peptide cleavage, EDANS fluorescence; 2,100 tested, 0.5% active; inhibition, % at 6.95 µM; AID 743214, 2013;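 active = mean triplicate inhibition above the solvent-only control wells' mean plus 3 SD, cut at about 12% in these data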;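 also: 0% = DMSO wells and 100% = marimastat wells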
Starred values were filed as active, the others as inactive; . = no result shown. Shown are actives, neighbours in structure and some others; about 4.6% of the full set was active somewhere.

SMILES	ADAM10 inh	FAS-TE inh	GRIN3A LBD mod	ADAM17 inh	KLK7 zymogen act	ADAM10 confirm	ADAM17 ctr
Fc1ccccc1-c1n[nH]c(=S)n1N=Cc1ccc(OCc2ccccc2)cc1	24.9*	.	.	8.2	1.0	6.3	1.7
CN(c1c2c(nc3ncnn13)CCCC2)C1CCCCC1	5.1	.	.	3.0	0.7	.	.
OC(c1cccc(F)c1)c1ncc(-c2ccc(Oc3ccccc3)cc2)[nH]1 (stereo not given)	23.4*	18.8	.	7.2	0.9	10.0	3.2
C[C@H]1CN([C@@H](C)CO)C(=O)c2cccc(NC(=O)Nc3ccc(C(F)(F)F)cc3)c2O[C@@H]1CN(C)S(=O)(=O)c1ccccc1	40.0*	36.1	13.2*	20.9*	-0.1	2.8	2.2
COC(=O)c1cc2c(c3c4cc(C)ccc4n(S(=O)(=O)c4ccc(C)cc4)c13)C(=O)N(Cc1ccc(N(C)C)cc1)C2	-3.6	.	.	-2.6	-0.8	.	.
CC1(C)C=C(c2ccc(C(=O)O)s2)CC(C)(C)N1	-5.9	-8.4	1.2	2.2	-0.1	.	.
CCCc1ccc(C2C3=C(CC(C)(C)CC3=O)NC3=C2C(=O)c2ccccc23)cc1 (stereo not given)	11.8	30.3	-0.3	7.9	0.3	.	.
COc1ccccc1C(=O)NC(=S)Nc1cccc2cc(O)ccc12	24.9*	14.1	8.8	5.7	2.5	9.1	2.6
CC1(Cc2cccc(F)c2)C(=O)Nc2ccc(S(=O)(=O)NC3CCCCC3)cc21 (stereo not given)	7.2	12.5	.	2.9	0.4	.	.
Cc1cc(N2CCOCC2)ccc1/C=C\[N+](=O)[O-]	19.9*	-8.6	1.6	4.7	0.1	0.8	-0.1
CCOc1ccc(NC(=O)c2ccc3c(=O)n(-c4ccc(OC)cc4OC)c(=S)[nH]c3c2)cc1	23.7*	13.6	.	8.1	-0.8	1.5	0.2
COc1ccc(CN(C2CCCC2)S(=O)(=O)c2cc(Br)ccc2Br)c(OC)c1	-2.2	.	.	-2.3	-0.5	.	.
Cc1ccc(Cl)cc1NC(=S)NCCCSC1CCCCC1	21.5*	36.8	1.2	2.4	0.7	2.2	0.8
C[C@H](O)[C@@H]1C(=O)N2CCc3c([nH]c4c(-c5ccccc5)cccc34)[C@@H]2C[C@@H]1N(C)C(=O)c1ccccc1F	-17.3	.	.	-3.1	2.3	.	.
Cc1c(C(O)(c2ccccc2)c2ccccc2)[n+]2ccccc2n1C	3.3	.	.	-3.4	.	.	.
Cc1ccc(C)c(-c2cc(C(=O)NCc3cccs3)c3ccccc3n2)c1	20.3*	24.3	-1.0	4.6	0.3	5.4	2.2
Cc1cc(C)cc(-n2c(SCC(=O)Nc3cccc(S(=O)(=O)NC4=NCCCCC4)c3)nc3ccccc3c2=O)c1	25.6*	47.9	-1.7	5.9	0.5	3.9	1.0
COc1ccccc1Cn1c(=S)[nH]c2cc(C(=O)NCC3CCCO3)ccc2c1=O (stereo not given)	-7.3	3.7	-1.1	-2.3	0.8	.	.
COC(=O)[C@]1(CNC(=O)Nc2ccc(C)c(Cl)c2)CC(=O)N(C)[C@@H]1c1ccccc1	3.8	.	.	1.1	-0.4	.	.
COc1ccccc1-n1cc(-c2ccc([N+](=O)[O-])cc2)[nH]c1=S	27.0*	7.1	2.9	7.7	0.0	2.6	0.6
CC(C)NC(=O)c1c(CSc2ccccc2)noc1C(=O)NCc1ccccc1	80.6*	18.5	-8.3	3.8	0.1	1.4	1.0
CCC(Oc1ccccc1)C(=O)Nc1ccccc1C(=O)N1CCCCC1 (stereo not given)	-2.2	-0.1	9.6	-0.5	-0.5	.	.
C#CCN(C[C@H]1[C@H](OC(=O)NCc2ccco2)[C@H](OC(=O)NCc2ccco2)C[C@H]2C(=O)N(c3ccccc3)C(=O)[C@@H]12)S(=O)(=O)c1ccc(C)cc1	20.9*	28.6	.	8.0	1.1	8.3	2.0
COc1ccc(Oc2c(Cl)cnn(-c3ccc(C(C)C)c(C)c3)c2=O)cc1	0.6	.	.	-1.0	.	.	.
S=c1[nH]nc(COc2ccccc2)n1/N=C/C(Cl)=C/c1ccccc1	19.9*	14.1	-2.9	5.0	-0.6	2.7	1.1
SMILES	ADAM10 inh	FAS-TE inh	GRIN3A LBD mod	ADAM17 inh	KLK7 zymogen act	ADAM10 confirm	ADAM17 ctr
COc1ccc2cc(C(=O)CS(=O)(=O)c3ccc(Cl)cc3)c(=O)oc2c1	-162.8	.	.	-29.1	0.7	.	.
Cc1ccc(N=C(NOCc2ccc(Cl)cc2Cl)c2nonc2N)c(C)c1	21.1*	40.8	.	5.3	0.1	6.9	1.9
COc1cc(/C=N/OCC(=O)Nc2ccc(OC(F)F)cc2)ccc1OCc1ccccc1	23.1*	32.5	-6.3	1.5	-4.5	11.2	3.9
COc1ccc(CN(C2CCCCC2C)S(=O)(=O)c2ccc(S(=O)(=O)N(C)C)cc2)cc1OC (stereo not given)	21.5*	32.5	1.9	4.9	0.4	8.0	1.8
CSc1nc2c(=O)[nH]cnc2s1	-0.9	.	.	-3.1	0.7	.	.
Cc1cccc(-c2noc(Cc3ccc(Cl)cc3)n2)c1	20.3*	23.1	-20.7	2.2	-0.4	3.9	0.7
O=C(NCc1ccccc1)C(c1ccco1)N1CCN(CCN2CCOCC2)CC1 (stereo not given)	-10.7	.	.	-3.5	0.1	.	.
COc1ccc(S(=O)(=O)NCC(=O)N(Cc2ccco2)C(C(=O)NC(C)(C)C)C(C)C)cc1 (stereo not given)	20.4*	-2.0	-2.0	-0.2	-0.6	1.2	0.4
O=C(Cn1nnc(-c2ccc(N3CCOCC3)cc2)n1)c1cccc(F)c1	-2.1	.	.	0.5	-0.3	.	.
C/C(C=NNC(=O)CSc1nc2ccccc2n1Cc1ccccc1Cl)=C\c1ccccc1	4.4	.	.	5.4	-0.2	.	.
COC(=O)N1C[C@H](Oc2cccc3ccccc23)[C@H]2C[C@@H]1c1ccccc1O2	1.2	.	.	1.3	0.7	.	.
Cc1cc(S(=O)(=O)NCC(c2ccccc2)c2ccccc2)ccc1-n1cnnn1	20.4*	26.7	-10.0	4.9	0.3	2.3	0.5
COC(=O)C1=C(C)N(Cc2ccccc2C(F)(F)F)C(=NCc2ccccc2)NC1CCc1ccccc1 (stereo not given)	7.2	.	.	-3.3	0.2	.	.
O=C(Nc1ccc(NS(=O)(=O)c2ccccc2)cc1)c1ccc(Cl)cc1	1.2	-0.3	-5.3	0.7	-0.4	.	.
